Common to all, as to parameters: species or system human, MV4-11 + K-562 + COLO205 + SK-N-BE2 + OVCAR-8
Test [1] deals with AKT2. Particulars: read-out: apparent Kd, n = 1.
The test system of test [2] is CDC42. The following applies: read-out: apparent Kd; compound concentrations: 100 nM and 1000 nM (sheet 'Samples'), CATDS: 0.22290293584535001; n = 1.
Test [3] concerns DCTPP1. The following applies: read-out: apparent Kd; compound concentrations: 100 nM and 1000 nM (sheet 'Samples'), CATDS: 0.21946869965493901; n = 1.
The subject of test [4] is T1, DJA1.
T1 construct: gene DNAJA1
The following applies: read-out: apparent Kd; compound concentrations: 100 nM and 1000 nM (sheet 'Samples'), CATDS: 0.217792726025238; n = 1.

Test [5] relates to IRAK4. Particulars: read-out: apparent Kd; compound concentrations: 100 nM and 1000 nM (sheet 'Samples'), CATDS: 0.188463756574588; n = 1.
Test [6] concerns AKT1. Particulars: read-out: apparent Kd; compound concentrations:100 nM and 1000 nM (sheet 'Samples'); n = 1.
For test [7], the system named is CDK16. The following applies: read-out: apparent Kd; compound concentrations:100 nM and 1000 nM (sheet 'Samples'); n = 1.
The subject of test [8] is CDK6. Particulars: read-out: apparent Kd, n = 1.
In test [9] the test system is GSK3A. The following applies: read-out: apparent Kd; compound concentrations:100 nM and 1000 nM (sheet 'Samples'); n = 1.
Test [10] deals with GSK3B. Particulars: read-out: apparent Kd; compound concentrations:100 nM and 1000 nM (sheet 'Samples'); n = 1.
Test [11] relates to MAP2K1. Particulars: read-out: apparent Kd; compound concentrations:100 nM and 1000 nM (sheet 'Samples'); n = 1.
Test [12] has as its system MAP2K2. The following applies: read-out: apparent Kd, n = 1.
Test [13] relates to MAP3K1. The following applies: read-out: apparent Kd; compound concentrations:100 nM and 1000 nM (sheet 'Samples'); n = 1.
The subject of test [14] is MYLK3. The following applies: read-out: apparent Kd; compound concentrations:100 nM and 1000 nM (sheet 'Samples'); n = 1.
Test [15] concerns NLK. The following applies: read-out: apparent Kd; compound concentrations:100 nM and 1000 nM (sheet 'Samples'); n = 1.
The test system of test [16] is NQO1. The following applies: read-out: apparent Kd, n = 1.
Test [17] concerns STK11. The following applies: read-out: apparent Kd; compound concentrations:100 nM and 1000 nM (sheet 'Samples'); n = 1.
Test [18] concerns STK26. Particulars: read-out: apparent Kd, n = 1.
Test [19] concerns TGFBR2. The following applies: read-out: apparent Kd; compound concentrations:100 nM and 1000 nM (sheet 'Samples'); n = 1.
Test [20] has as its system ADRBK1. The following applies: read-out: apparent Kd; compound concentrations: 100 nM and 1000 nM (sheet 'Samples'), CATDS: 0.136000830332002; n = 1.
The subject of test [21] is FLT4. Particulars: read-out: apparent Kd; compound concentrations: 100 nM and 1000 nM (sheet 'Samples'), CATDS: 0.144028041300378; n = 1.
The subject of test [22] is MAP4K5. The following applies: read-out: apparent Kd; compound concentrations: 100 nM and 1000 nM (sheet 'Samples'), CATDS: 0.15363433252833; n = 1.
Test [23] has as its system PLK1. Particulars: read-out: apparent Kd, compound concentrations: 100 nM and 1000 nM (sheet 'Samples'), n = 1.
The subject of test [24] is SLK. The following applies: read-out: apparent Kd; compound concentrations: 100 nM and 1000 nM (sheet 'Samples'), CATDS: 0.13817903386438299; n = 1.
Test [25] has as its system STK10. Particulars: read-out: apparent Kd; compound concentrations: 100 nM and 1000 nM (sheet 'Samples'), CATDS: 0.15967879525120501; n = 1.
Test [26] deals with MAP3K6. Particulars: read-out: apparent Kd; compound concentrations: 100 nM and 1000 nM (sheet 'Samples'), CATDS: 0.18139897534285501; n = 1.
The subject of test [27] is PIK3CA. The following applies: read-out: apparent Kd; compound concentrations: 100 nM and 1000 nM (sheet 'Samples'), CATDS: 0.92567597438095595; n = 1.
The subject of test [28] is TESK1. Particulars: read-out: apparent Kd; compound concentrations: 100 nM and 1000 nM (sheet 'Samples'), CATDS: 0.16638994062749099; n = 1.
The test system of test [29] is RIOK2. Particulars: read-out: apparent Kd; compound concentrations: 100 nM and 1000 nM (sheet 'Samples'), CATDS: 0.18243724402643599; n = 1.
Test [30] deals with CSNK1D. The following applies: read-out: apparent Kd; compound concentrations: 100 nM and 1000 nM (sheet 'Samples'), CATDS: 0.20295054988008099; n = 1.
For test [31], the system named is DYNC1LI1. The following applies: read-out: apparent Kd; compound concentrations: 100 nM and 1000 nM (sheet 'Samples'), CATDS: 0.215188969129953; n = 1.
The subject of test [32] is MAPK14. The following applies: read-out: apparent Kd; compound concentrations: 100 nM and 1000 nM (sheet 'Samples'), CATDS: 0.21262407645477699; n = 1.
Where [33] appears, read: compound concentrations:100 nM and 1000 nM (sheet 'Samples').

SMILES strings stand for the structures. Read-outs that look alike come from different tables or passages of the source.

Turning to `O=C1N=C(N[C@H](CO)Cc2ccccc2)S/C1=C\c1ccc2ncccc2c1` [RO4503319-000], the potency estimated from few doses in test [1] (compound concentrations: 100 nM and 1000 nM (sheet 'Samples'), CATDS: 0.16502460627676999) was 2470 nM; in [2], 1290 nM; in [3], 1330 nM; in test [4], 1350 nM; in test [5], 1810 nM.
Regarding `O=C(Nc1n[nH]c2nc(-c3cccc(O)c3)ccc12)C1CC1` [SB-711805], the potency estimated from few doses in [6] was 1900 nM; in [1] (setting [33]) it was 2070 nM; in test [7] it was 2150 nM; in [8] (setting [33]), 1880 nM; in [9] it was 147 nM; in [10], 223 nM. Besides, the potency estimated from few doses in test [11] is 2170 nM; in test [12] (setting [33]), 2290 nM; in test [13] it was 1840 nM; in test [14], 1310 nM; in test [15], 1150 nM; in test [16] (setting [33]) it was 1330 nM. The potency estimated from few doses in test [17] was 2400 nM; in [18] (setting [33]), 2270 nM; in test [19], 644 nM.
Consider `COc1cc2ncn(-c3cc(OCc4ccncc4Br)c(C(N)=O)s3)c2cc1OC` [GW854278X], for which the potency estimated from few doses in test [20] is 2200 nM; in [21] it was 1880 nM; in test [22] it was 1590 nM; in test [23] (CATDS: 0.58980024549807997), 135 nM; in test [24], 2100 nM; in test [25], 1450 nM.
Turning to `CC(C)(C)c1ccc(C(=O)Nc2cn3cc(-c4cccnc4)ccc3n2)cc1` [TPKI-58], the potency estimated from few doses in [1] (compound concentrations: 100 nM and 1000 nM (sheet 'Samples'), CATDS: 0.161552341020717) was 1950 nM; in test [8] (compound concentrations: 100 nM and 1000 nM (sheet 'Samples'), CATDS: 0.161106478670141) it was 1970 nM; in [26], 1390 nM; in test [27] it was 17.7 nM; in test [28], 1790 nM.
Turning to `C[C@@H](Oc1cc(-n2cnc3ccc(NC(=O)NC(C)(C)C)cc32)sc1C(N)=O)c1ccccc1Cl` [GSK346294A], the potency estimated from few doses in test [1] (compound concentrations: 100 nM and 1000 nM (sheet 'Samples'), CATDS: 0.175578596413346) was 2320 nM; in test [12] (compound concentrations: 100 nM and 1000 nM (sheet 'Samples'), CATDS: 0.187838411723944) it was 1980 nM; in test [23] (CATDS: 0.29940463058405897), 851 nM; in test [29], 2120 nM; in test [18] (compound concentrations: 100 nM and 1000 nM (sheet 'Samples'), CATDS: 0.193816418498372), 1850 nM.
Regarding `CSc1nccc(-c2c(-c3ccc(F)cc3)ncn2CCCN2CCOCC2)n1.Cl` [SB-217146-A], the potency estimated from few doses in [1] (compound concentrations: 100 nM and 1000 nM (sheet 'Samples'), CATDS: 0.183770633421974) was 2140 nM; in [30], 1740 nM; in test [31], 1560 nM; in test [32], 1590 nM; in test [16] (compound concentrations: 100 nM and 1000 nM (sheet 'Samples'), CATDS: 0.18936127019719301) it was 2010 nM.

These data come from PMC11062922 (Nature Chemical Biology, 2023).
